The source of these data is PubChem BioAssay (Tox21).

Results filed as inconclusive are left out. Activity calls are given as the source filed them. Unless noted, the call rests on the fitted dose curve.

The nature of assay [1]: Nuclear factor erythroid 2-related factor 2/antioxidant responsive element (Nrf2/ARE) small molecule agonists: luciferase reporter gene qHTS assay in human keratinocytes (AID 1919969). Further: nearly all actives have a fitted effect of over 35% in size. Further: potency means the concentration at half of the fitted maximal effect. In general terms: Reporter assays use an easily measured gene product as a stand-in for the process of interest.
Assay [2] concerns the target Gonadotropin-releasing hormone receptor (Homo sapiens) (UniProt P30968). In words: Human gonadotropin-releasing hormone receptor (GnRHR) small molecule agonists, calcium flux assay in GnRHR-HEK293 cells (AID 1920063). Further: nearly all actives have a fitted effect of over 35% in size. Further: potency means the concentration at half of the fitted maximal effect. In a few lines: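 GnRHR-HEK293, 1500 cells/well, 18 h 37 C/5% CO2; Ca dye 1 h 37 C; cpd pinned (DMSO), agonist mode; kinetic FL 480/540, 3 min, 1 s reads; 15 conc, n=3.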

Assay [3] is described as follows: G protein-coupled receptor (GPCR) small molecule agonists, calcium flux assay: HEK293 wild type cell line counter screen (AID 1920065). In a few lines: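 Kinetic fluorescence at Ex/Em 480/540, recorded every second over 3 min, served as the read-out after compound addition. Each compound was tested at 15 concentrations in triplicate on cells pre-loaded with calcium dye for 1 h.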

Assay [4] in a line: p53 small molecule agonists, cell-based qHTS assay with human liver microsomes: qHTS cell viability counter screen (AID 1963579). Further: nearly all actives have a fitted effect of over 45% in size. In a few lines:
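p53RE-bla cells (4,000/well) were pre-incubated 5 h at 37 C, then given compounds in DMSO plus human liver microsomes (0.5 mg/mL final) and NADPH (0.5 mg/mL final) for 16 h at 37 C. Viability was read by CellTiter-Glo luminescence.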
(In general: qHTS replaces the single test concentration by a dilution series.)

Assay [5] is described as follows: p53 small molecule agonists, cell-based qHTS assay with rat liver microsomes: qHTS cell viability counter screen (AID 1963580). Further: nearly all actives have a fitted effect of over 45% in size. Further: potency means the concentration at half of the fitted maximal effect. In a few lines:
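In HCT-116 cells carrying a p53 response element-bla reporter, compounds were metabolically activated in situ by rat liver microsomes with NADPH over 16 h. Cell ATP content then served as the cytotoxicity measure.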

Assay [6] has as its target 5-hydroxytryptamine receptor 2A (Homo sapiens) (UniProt P28223). The assay can be described thus: 5-hydroxytryptamine receptor 2A (HTR2A) small molecule antagonists, cell-based qHTS assay (AID 1963586). Further: nearly all actives have a fitted effect of over 45% in size. Further: potency means the concentration at half of the fitted maximal effect. In a few lines: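 Antagonist-mode intracellular calcium assay: DOI (4 nM) added after 5 min compound pre-incubation at room temperature to dye-loaded HTR2A-CHO cells. Fluorescence followed for 3 min, sampled every second.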

Assay [7] shares this target. The assay can be described thus: 5-hydroxytryptamine receptor 2A (HTR2A) small molecule agonists, cell-based qHTS assay (AID 1963587). Further: nearly all actives have a fitted effect of over 30% in size. Further: potency means the concentration at half of the fitted maximal effect. In a few lines:
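HTR2A-CHO cells, plated 18 h at 37 C/5% CO2, dye-loaded 1 h at 37 C; compounds in DMSO added by pin tool (agonist mode). Intracellular calcium flux read as kinetic fluorescence on FDSS over 2 min at 1 s intervals.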

The target in assay [8] is Muscarinic acetylcholine receptor M1 (Homo sapiens) (UniProt P11229). In words: Cholinergic receptor muscarinic 1 (CHRM1) small molecule antagonists, cell-based qHTS assay (AID 1963588). Further: nearly all actives have a fitted effect of over 40% in size. Further: potency means the concentration at half of the fitted maximal effect. An outline of the steps:
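CHRM1-CHO calcium-flux assay, antagonist mode. Cells were seeded 18 h, dye-loaded 1 h at 37 C and given compound for 5 min at RT, then acetylcholine was added at 50nM. FDSS fluorescence was read 3 min; 15 concentrations, three runs.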

Assay [9] has the same target. The assay can be described thus: Cholinergic receptor muscarinic 1 (CHRM1) small molecule agonists, cell-based qHTS assay (AID 1963589). Further: nearly all actives have a fitted effect of over 35% in size. Further: potency means the concentration at half of the fitted maximal effect. An outline of the steps:
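Human M1 in stable CHO line; 18 h plating, 1 h dye load 37 C; cpd added (agonist mode); Ca2+ fluorescence kinetic read, 1 s intervals; 15 conc, 3 runs.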

In assay [10] the target is Beta-2 adrenergic receptor (Homo sapiens) (UniProt P07550). The assay can be described thus: Adrenergic beta2 receptor (ADRB2) small molecule antagonists, cell-based qHTS assay (AID 1963592). Further: nearly all actives have a fitted effect of over 50% in size. Further: potency means the concentration at half of the fitted maximal effect. An outline of the steps: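 Cells (CHO, stable ADRB2 overexpression) incubated 18-20hr at 37C; compounds added from DMSO; agonist mix (1nM isoproterenol, 100uM IBMX, 25uM Ro-20-1724) added; 0.5hr RT; d2-cAMP and anti-cAMP-cryptate added; 1hr RT; 665/615 nm read.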

Assay [11] has the same target. In words: Adrenergic beta2 receptor (ADRB2) small molecule agonists, cell-based qHTS assay (AID 1963593).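 Further: CHO cells stably overexpressing human ADRB2.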 In a few lines:
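CHO cells stably over-expressing ADRB2 were plated overnight at 37C, then dosed with compounds plus a stimulation mix containing 100uM IBMX and 25uM Ro-20-1724 for 0.5hr at room temperature. cAMP was measured by HTRF competition, 1hr.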

In assay [12] the target is D(2) dopamine receptor (Homo sapiens) (UniProt P14416). In words: Dopamine D2 receptor (DRD2) small molecule antagonists, cell-based qHTS assay (AID 1963595; active means well fitted inhibition curve with a large enough effect in the signal ratio in the repeat runs, with a control signal flat; the % refers to the signal ratio). An outline of the steps:
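Antagonist mode in DRD2-HEK293 cells: after compound addition with 0.1 mM Ro20-1724, cells received quinpirole (12 nM) and NKH477 (200 nM) for 30 min at room temperature; HTRF cAMP read after 1 h detection.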

The target of assay [13] is KiSS-1 receptor (Homo sapiens) (UniProt Q969F8). The assay can be described thus: Human kisspeptin (KISS1R) small molecule agonists, calcium flux assay in KISS1R-HEK293 cells (AID 1920064; active means well fitted activation curve with a large enough effect in the repeat runs). In a few lines: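 Stable human KISS1R HEK293 line; 18 h plating, 37 C/5% CO2; calcium dye 1 h 37 C; compound pin transfer; kinetic fluorescence Ex/Em 480/540, 3 min.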
A general note: A change in cytosolic calcium serves as a functional read-out for many receptors and channels.

Assay [14] is described as follows: p53 small molecule agonists, cell-based qHTS assay with human liver microsomes (AID 1963577). An outline of the steps: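 p53RE-bla reporter cells were pre-incubated 5 h at 37 C, then treated with compounds plus human liver microsomes (0.5 mg/mL final) and NADPH (0.5 mg/mL final) for 16 h at 37 C. Beta-lactamase activity was read by LiveBLAzer fluorescence after 2 h at room temperature.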

Assay [15] can be described thus: p53 small molecule agonists, cell-based qHTS assay with rat liver microsomes (AID 1963578). An outline of the steps:
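p53RE-bla cells were exposed to compounds together with rat liver microsomes (0.5 mg/mL final) and NADPH (0.5 mg/mL final) for 16 h at 37 C, then read by LiveBLAzer beta-lactamase fluorescence after 2 h at room temperature.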

A short description of assay [16]: p53 small molecule agonists, cell-based qHTS assay: qHTS cell viability counter screen (AID 1963581). Further: nearly all actives have a fitted effect of over 45% in size. Further: potency means the concentration at half of the fitted maximal effect. An outline of the steps: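 HCT-116 p53RE-bla cells, 4,000/well, plated 5 h before compound pin transfer; 16 h at 37 C; bla substrate 2 h RT; then CellTiter-Glo, 30 min RT, luminescence.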
The nature of assay [17]: p53 small molecule agonists, cell-based qHTS assay (AID 1963582; active means well fitted activation curve with a large enough effect in the signal ratio in the repeat runs, not every such curve was filed as active; the % refers to the signal ratio). An outline of the steps:
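Reporter line: p53RE-bla. Pre-incubation 5 h, 37 C, 5% CO2; compound (DMSO, pin tool) 16 h, 37 C; B/G FRET substrate 2 h RT; fluorescence intensity read.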

The nature of assay [18]: cAMP Responsive Elements (CRE) small molecule agonists, cell-based qHTS assay (AID 1963590). In a few lines: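 HEK 293T CRE-bla, 2,000 cells/well, 18 h preincubation 37 C/5% CO2; cpds (DMSO) pinned, 3 h; LiveBLAzer B/G FRET substrate, 2 h RT.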
Assay [19] can be described thus: cAMP Responsive Elements (CRE) small molecule antagonists, cell-based qHTS assay (AID 1963591; active means well fitted inhibition curve with a large enough effect in the signal ratio in the repeat runs, not every such curve was filed as active; the % refers to the signal ratio). In a few lines: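 Beta-lactamase reporter read by FRET substrate (LiveBLAzer B/G) after 2 h at room temperature. CRE-bla HEK293T cells had received compound plus 0.25 uM (final) NKH477 for 3 h at 37 °C.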
The target in assay [20] is D(2) dopamine receptor (Homo sapiens) (UniProt P14416). The assay can be described thus: Dopamine D2 receptor (DRD2) small molecule agonists, cell-based qHTS assay (AID 1963594). Further: nearly all actives have a fitted effect of over 35% in size. Further: potency means the concentration at half of the fitted maximal effect. An outline of the steps:
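HEK293 cells stably expressing DRD2 were cultured 24 h at 37 C, then given Ro20-1724 (0.1 mM final) and compounds for 10 min at room temperature. NKH477 (200nM) was then added for 30 min. cAMP was read by HTRF.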

Chain of Muscarinic acetylcholine receptor M1 (Homo sapiens) (P11229 whole entry, looked up): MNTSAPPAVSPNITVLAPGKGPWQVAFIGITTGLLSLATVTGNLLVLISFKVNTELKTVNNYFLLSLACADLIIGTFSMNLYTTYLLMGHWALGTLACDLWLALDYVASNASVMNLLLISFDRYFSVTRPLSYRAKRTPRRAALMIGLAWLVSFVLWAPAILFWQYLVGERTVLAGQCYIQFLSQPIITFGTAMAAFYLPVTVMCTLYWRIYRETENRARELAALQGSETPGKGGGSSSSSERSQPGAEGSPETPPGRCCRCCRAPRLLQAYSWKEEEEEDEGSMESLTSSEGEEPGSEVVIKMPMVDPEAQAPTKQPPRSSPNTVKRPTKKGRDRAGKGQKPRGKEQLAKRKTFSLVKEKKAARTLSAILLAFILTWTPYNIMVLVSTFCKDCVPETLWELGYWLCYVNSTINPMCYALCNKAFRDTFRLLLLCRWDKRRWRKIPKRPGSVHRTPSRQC
Chain of KiSS-1 receptor (Homo sapiens) (Q969F8 whole entry, looked up): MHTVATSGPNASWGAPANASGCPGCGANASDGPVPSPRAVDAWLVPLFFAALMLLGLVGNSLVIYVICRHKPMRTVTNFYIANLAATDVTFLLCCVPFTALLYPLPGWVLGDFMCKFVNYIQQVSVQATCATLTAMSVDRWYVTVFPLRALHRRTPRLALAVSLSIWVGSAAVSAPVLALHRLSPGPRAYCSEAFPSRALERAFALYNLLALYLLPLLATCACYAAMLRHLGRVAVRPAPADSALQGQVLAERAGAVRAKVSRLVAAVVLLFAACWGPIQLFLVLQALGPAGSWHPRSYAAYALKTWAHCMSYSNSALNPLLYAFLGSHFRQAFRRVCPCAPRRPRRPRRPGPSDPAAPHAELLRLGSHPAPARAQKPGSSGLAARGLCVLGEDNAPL
Chain of 5-hydroxytryptamine receptor 2A (Homo sapiens) (P28223 whole entry, looked up): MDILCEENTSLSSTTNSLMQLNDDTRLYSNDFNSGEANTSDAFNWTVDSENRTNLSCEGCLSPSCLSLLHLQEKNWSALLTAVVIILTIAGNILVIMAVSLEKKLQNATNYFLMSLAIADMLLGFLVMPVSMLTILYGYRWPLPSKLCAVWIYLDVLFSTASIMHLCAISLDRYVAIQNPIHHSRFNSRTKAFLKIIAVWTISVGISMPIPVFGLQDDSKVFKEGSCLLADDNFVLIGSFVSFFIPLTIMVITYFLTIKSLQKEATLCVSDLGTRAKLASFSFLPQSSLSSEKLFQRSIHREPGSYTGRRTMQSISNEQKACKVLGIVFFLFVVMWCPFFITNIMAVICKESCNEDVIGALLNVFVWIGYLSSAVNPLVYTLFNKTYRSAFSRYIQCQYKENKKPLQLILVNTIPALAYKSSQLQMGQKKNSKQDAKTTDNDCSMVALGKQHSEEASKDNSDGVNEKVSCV
Chain of D(2) dopamine receptor (Homo sapiens) (P14416 whole entry, looked up): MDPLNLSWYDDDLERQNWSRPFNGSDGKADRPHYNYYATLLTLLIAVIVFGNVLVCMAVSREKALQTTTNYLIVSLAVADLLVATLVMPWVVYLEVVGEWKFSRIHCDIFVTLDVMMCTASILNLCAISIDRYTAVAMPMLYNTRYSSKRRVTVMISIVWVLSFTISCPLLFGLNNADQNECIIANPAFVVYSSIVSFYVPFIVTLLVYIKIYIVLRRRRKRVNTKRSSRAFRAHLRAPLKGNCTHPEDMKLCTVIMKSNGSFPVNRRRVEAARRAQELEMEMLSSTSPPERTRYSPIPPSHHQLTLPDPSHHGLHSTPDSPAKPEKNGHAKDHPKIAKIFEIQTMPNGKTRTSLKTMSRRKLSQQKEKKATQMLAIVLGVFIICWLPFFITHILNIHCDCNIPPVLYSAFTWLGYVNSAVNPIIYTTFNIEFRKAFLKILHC
Chain of Gonadotropin-releasing hormone receptor (Homo sapiens) (P30968 whole entry, looked up): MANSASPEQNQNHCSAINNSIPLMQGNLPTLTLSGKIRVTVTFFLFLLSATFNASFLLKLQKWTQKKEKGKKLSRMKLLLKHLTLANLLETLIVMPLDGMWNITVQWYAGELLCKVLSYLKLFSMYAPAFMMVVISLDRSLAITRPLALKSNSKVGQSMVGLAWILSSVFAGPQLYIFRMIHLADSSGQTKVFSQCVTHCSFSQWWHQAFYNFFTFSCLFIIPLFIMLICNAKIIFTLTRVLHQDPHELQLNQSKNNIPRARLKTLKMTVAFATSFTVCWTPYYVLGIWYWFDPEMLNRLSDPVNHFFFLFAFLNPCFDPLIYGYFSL
Chain of Beta-2 adrenergic receptor (Homo sapiens) (P07550 whole entry, looked up): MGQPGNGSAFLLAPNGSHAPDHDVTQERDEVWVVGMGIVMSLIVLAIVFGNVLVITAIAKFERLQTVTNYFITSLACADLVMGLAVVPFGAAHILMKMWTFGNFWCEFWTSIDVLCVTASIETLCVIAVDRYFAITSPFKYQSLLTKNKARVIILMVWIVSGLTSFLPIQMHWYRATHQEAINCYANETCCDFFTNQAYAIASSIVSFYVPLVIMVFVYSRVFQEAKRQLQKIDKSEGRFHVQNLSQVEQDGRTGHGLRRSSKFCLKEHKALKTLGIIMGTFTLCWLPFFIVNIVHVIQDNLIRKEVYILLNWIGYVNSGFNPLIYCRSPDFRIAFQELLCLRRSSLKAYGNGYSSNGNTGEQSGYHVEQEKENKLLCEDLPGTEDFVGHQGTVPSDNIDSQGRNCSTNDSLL

Regarding `CC(C)(O)c1cnn2c(-c3ccc(F)c(-c4c(F)cccc4C#N)c3)cnc2n1`, the Potency entry in [1], in assay [3], in assay [4], in assay [5], in assay [6] and in assay [8] was “inactive” throughout. Besides, the Potency entry in assay [9], in [10], in assay [11] and in assay [12] was “inactive” each time. Moreover, the Potency is 38.9 µM (active) in assay [2] and 54.9 µM (active) in assay [7].
In the case of `NCCCNCCCN`, the Potency result in assay [2], in assay [13], in assay [3], in assay [14], in assay [15] and in [4] was “inactive” each time. Besides, the Potency result in assay [5], in assay [16], in assay [17], in [6], in assay [7] and in [9] was “inactive” each time. In addition, the Potency result in assay [18], in assay [19], in assay [10], in assay [11] and in [12] was “inactive” in each case. For the same compound, in [8], the Potency is 38.1 µM (active).
`CC(C)c1c(CN(C)C(C)Cc2ccccc2)n(C)n(-c2ccccc2)c1=O` (centres undefined): the Potency entry in assay [1], in assay [13], in assay [14], in [15], in [4] and in assay [5] was “inactive” throughout. For the same compound, the Potency entry in [16], in assay [17], in [7], in [9], in [11] and in assay [12] was “inactive” throughout.
Consider `CN(C)C(=O)Oc1cc(OC(=O)N(C)C)cc(C(O)CNC(C)(C)C)c1` (centres undefined), for which the Potency entry in assay [2], in assay [13], in assay [3], in [15], in assay [4] and in assay [5] was “inactive” each time. Besides, the Potency entry in assay [16], in assay [17], in assay [18], in [19], in assay [10] and in [11] was “inactive” each time. Moreover, in assay [12], the Potency entry was “inactive”.
For the compound `COCC(C)N(C(=O)CCl)c1c(C)csc1C` (centres undefined), the Potency in assay [1] is 68.6 µM (active). Further, the Potency result in assay [13], in [3], in assay [14], in [15], in assay [4] and in [16] was “inactive” throughout. Besides, the Potency entry in [17], in assay [6], in assay [8], in assay [9], in assay [19] and in [10] was “inactive” in each case. The Potency result in assay [11], in assay [20] and in assay [12] was “inactive” throughout.
Consider `Cc1ccc([N+](=O)[O-])[c]2c1[O][Hg]2`, for which the Potency was 16.9 µM (active) in assay [2]; 15.8 µM (active) in [5]; 8.9 µM (active) in assay [16]; 7.29 µM (active) in [6]; 23.9 µM (active) in [9]; 29.8 µM (active) in assay [10]. For the same compound, the Potency in [20] is 32.2 µM (active). The Potency entry in assay [13], in assay [3], in assay [14], in [15] and in assay [8] was “inactive” throughout.
Regarding `S=C=NCc1ccccc1`, the Potency in assay [1] was 27.6 µM (active). The Potency entry in assay [13], in assay [3], in assay [15], in [5], in assay [16] and in [17] was “inactive” in each case. Further, the Potency entry in [6], in assay [7], in [8], in assay [9], in assay [18] and in assay [19] was “inactive” each time. Further, the Potency result in [10], in assay [20] and in [12] was “inactive” in each case.
